Assay results reported in PubChem BioAssay (NCI).
Compounds without any hit were thinned out: in the full panel of roughly 79,000, 15% have a hit. Rule as the data show it: active = growth inhibition above about 70%; inactive = the rest.

Experiments:
[1] = NCI Yeast Anticancer Drug Screen. Data for the rad50 strain (AID 155);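 also: 0% = growth of vehicle-only cultures of the same strain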; conditions: S. cerevisiae rad50 strain growth inhibition; at 50.0 µM; active compounds read high
Outline: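 Inhibition values express reduced yeast growth in compound-treated cultures relative to vehicle-treated controls.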

[2] = NCI Yeast Anticancer Drug Screen. Data for the mec2-1 strain (AID 157); conditions: S. cerevisiae mec2-1 strain, at 50.0 µM, active compounds read high
Outline: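 Using mec2-1 yeast: add compound, measure growth, express inhibition versus vehicle-treated cultures.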

[3] = NCI Yeast Anticancer Drug Screen. Data for the sgs1 mgt1 strain (AID 161);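 also: 0% = growth of cultures given vehicle only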; conditions: S. cerevisiae sgs1 mgt1 strain, at 50.0 µM, active compounds read high
Outline: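 Yeast cells carrying a defined DNA-repair defect were exposed to test compounds. Growth inhibition was measured relative to vehicle-treated controls.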

[4] = NCI Yeast Anticancer Drug Screen. Data for the cln2 rad14 strain (AID 165);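 also: 0% = growth equal to vehicle treated cultures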; conditions: S. cerevisiae cln2 rad14 strain, at 50.0 µM, active compounds read high
Outline: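 Yeast strain cln2 rad14, bearing defects in cell cycle control and DNA repair, serves as the test system; values reflect growth inhibition compared with vehicle.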

[5] = NCI Yeast Anticancer Drug Screen. Data for the bub3 strain (AID 167); conditions: S. cerevisiae bub3 mutant strain, at 50.0 µM, active compounds read high
Outline: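 Steps: expose the mutant yeast strain to compound; grow alongside vehicle-treated cultures; measure growth; express inhibition against the vehicle cultures.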

[6] = NCI Yeast Anticancer Drug Screen. Data for the mlh1 rad18 strain (AID 175); conditions: S. cerevisiae mlh1 rad18 strain growth inhibition; at 50.0 µM; active compounds read high
Outline: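 Steps: expose repair-defective yeast to compound; measure growth; express inhibition against vehicle-treated controls.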

Measured: growth inhibition

O=c1[nH]c(-c2ccccc2)c([N+](=O)[O-])c(=O)[nH]1
inactive: [1] 10.7% | [2] -6.25% | [3] -7.65% | [4] -60.2% | [5] 5.95% | [6] 13.6%

Cc1c(C)c(CN)c(C)c(C)c1CN
inactive: [1] -30.5% | [2] -47% | [3] -16.6% | [4] -24.2% | [5] -43.4% | [6] -31.7%

CN1C(NC(=O)C(C)(C)O)C(C)(C)C(C)(C)C1NC(=O)C(C)(C)O (configuration not stated)
inactive: [1] 27.9% | [2] 2% | [3] 42.3% | [4] 6.8% | [5] 26.8% | [6] 29.6%

O=C(Nc1ccccc1[N+](=O)[O-])OCc1ccccc1
inactive: [1] -10.7% | [2] 10.4% | [3] 13.5% | [4] 10.1% | [5] 1.6% | [6] 8.2%

O=C(CCc1n[nH]c(=S)o1)Nc1ccccc1
inactive: [1] 18.4% | [2] 17.4% | [3] 30.4% | [4] 15.8% | [5] 14.1% | [6] 35.3%

O=[N+]([O-])C1C2C=CC(C2)[C@H]1c1ccco1 (some centres not stated)
inactive: [1] -7.85% | [2] -15.2% | [3] -24.7% | [4] 20.2% | [5] -14.8% | [6] -4.95%

CCN(CCO)CC(=O)c1ccc(Cl)c(Cl)c1
inactive: [1] 0.2% | [2] -12.5% | [3] -6.95% | [4] -13.8% | [5] 16.1% | [6] -0.9%

CCOc1ccc(C2=C/C(=C/c3cccs3)C(=O)O2)cc1
inactive: [1] 4.2% | [2] -7.2% | [3] -1.15% | [4] -25.6% | [5] 14.4% | [6] -5.9%

C/C=C/[C@@]1(OC(=O)c2ccccc2)C[C@@H]2CCCC[C@@H]21
inactive: [1] 35.4% | [2] 11.1% | [3] 37.4% | [4] 23.3% | [5] 12.9% | [6] 31.6%

CC(=O)Nc1cc2c(cc1Cl)-c1ccc(Br)cc1C2
inactive: [1] 6.35% | [2] -12.8% | [3] -2.25% | [4] -23.4% | [5] 0.85% | [6] -19.7%

O=C(Cl)c1cc(I)c(I)c(I)c1
inactive: [1] 41% | [2] 47.3% | [3] 54.3% | [4] 37.2% | [5] 53.2% | [6] 40%

NC(=O)C1=Cc2cccn2-c2ccccc2S1
inactive: [1] 3.45% | [2] -2.1% | [3] -2.75% | [4] -16.6% | [5] 2.1% | [6] 0.8%

OC(C1CCCCCCCCCC1)C(O)C1CCCCCCCCCC1 (configuration not stated)
inactive: [1] -35.5% | [2] -38.6% | [3] 2.8% | [4] 15.3% | [5] -38% | [6] -8.85%

O=C(O)c1ccccc1C(=O)OC1CC2CCC1C2 (configuration not stated)
inactive: [1] -26.2% | [2] -22.6% | [3] -10.4% | [4] 24.2% | [5] 12.6% | [6] 1.6%

Nc1nc2c3nc(Nc4ccccc4)sc3nc(=O)n2c2sc(Nc3ccccc3)nc12
inactive: [1] 1.85% | [2] 1.65% | [3] 2.75% | [4] -4.15% | [5] -20.3% | [6] 2.6%

S=c1nc[nH]c2nc(Cl)[nH]c12
inactive: [1] -5.45% | [2] -18.6% | [3] -21.6% | [4] -0.25% | [5] -26.6% | [6] 4%

CC(=O)c1cc([N+](=O)[O-])c(O)c([N+](=O)[O-])c1O
inactive: [1] 20.4% | [2] -2.2% | [3] -14.6% | [4] 12.2% | [5] 7.8% | [6] 8.65%

S=C1N(c2ccccc2)CCN1c1ccccc1
inactive: [1] -15.2% | [2] -14.9% | [3] -21.9% | [4] -17.2% | [5] -18.9% | [6] -2.65%

NC(=O)c1cccc[n+]1[O-]
inactive: [1] -6.25% | [2] 7.25% | [3] -12.6% | [4] 6.05% | [5] 19.6% | [6] 1.3%

O=NNc1ccc(S(=O)(=O)c2ccccc2)cn1
inactive: [1] 49.1% | [2] 13.9% | [3] -27.9% | [4] 12.1% | [5] -26.6% | [6] 5.2%

Cc1cc(Br)c(NC(=O)c2csnn2)c(Br)c1
inactive: [1] -31% | [2] -13.6% | [3] -13.6% | [4] -26.8% | [5] 2.65% | [6] -11.4%

CN(/N=C/c1ccnc2ccccc12)c1ccc([N+](=O)[O-])cc1[N+](=O)[O-]
inactive: [1] -31.3% | [2] -10.9% | [3] -19.5% | [4] 8.1% | [5] -6.95% | [6] -12.6%

CC1(C)CCC2(C)CCC3(C)C(=CCC4C5(C)CCC(O)C(C)(C)C5CCC43C)C2C1 (configuration not stated)
inactive: [1] 0.85% | [2] 6.3% | [3] -10.2% | [4] 16.2% | [5] 4.25% | [6] 0.5%

O=S(=O)(O)CCCCCO
inactive: [1] -6.45% | [2] -18.7% | [3] -15.7% | [4] -46.8% | [5] -2.85% | [6] -9.95%

CCOC(=O)CCc1nc2ccccc2[nH]1
inactive: [1] 0.6% | [2] -0.6% | [3] -0.3% | [4] 3.7% | [5] 0.5% | [6] -4.25%

COc1ccc(NC(=O)C2C(=O)N(c3ccc(OC)cc3)C(=O)/C2=N\N)cc1 (configuration not stated)
inactive: [1] 11.6% | [2] -19.4% | [3] -2.9% | [4] -57.6% | [5] 19.4% | [6] 3.35%

COC(=O)CCCCC#CCCCCC(=O)OC
inactive: [1] 3.25% | [2] 38.6% | [3] -4.65% | [4] -2.6% | [5] 12.2% | [6] 12.9%

CC(C)N(C(=O)c1cccc([N+](=O)[O-])c1)C(C)C
inactive: [1] 14.6% | [2] 11.2% | [3] 7.5% | [4] -30.9% | [5] -4.1% | [6] 15.8%

O=C(O)c1cc(=O)[nH]c(=O)[nH]1.[Cu+2]
inactive: [1] -15.8% | [2] 8.7% | [3] -18.4% | [4] -35.3% | [5] -30.4% | [6] -16.2%

CCCCN1CCNC1=S
inactive: [1] -0.85% | [2] -13.2% | [3] 4.25% | [4] -10.6% | [5] -28.4% | [6] 9.35%

S=P(c1ccccc1)(c1ccccc1)C(P(c1ccccc1)c1ccccc1)P(c1ccccc1)c1ccccc1
inactive: [1] 47.9% | [2] 49.9% | [3] 46.1% | [4] 49.7% | [5] 33.5% | [6] 62%

CCCCc1ccc(-n2cnc3c(=O)[nH]c(N)nc32)cc1
inactive: [1] 5.15% | [2] 29% | [3] -8.3% | [4] -0.4% | [5] 30.8% | [6] 26.5%

Cn1c(=O)c2ccccc2[n+]2c(-c3cccc([N+](=O)[O-])c3)csc12
inactive: [1] -3.9% | [2] -15.3% | [3] 41.5% | [4] 25.6% | [5] -8.85% | [6] -9%

NC(CCCNc1nc(O)c(-c2ccccc2)c(=O)[nH]1)C(=O)O (configuration not stated)
inactive: [1] -12.9% | [2] -24.4% | [3] -10.7% | [4] -44% | [5] -10.3% | [6] -3.55%

Cc1c(C)c(Br)c(C)c(C)c1Br
inactive: [1] -7.45% | [2] -18.3% | [3] 4.25% | [4] 10.3% | [5] -6.2% | [6] -16.8%

CC(=O)OCC1(C)C(O)CCC2(C)C1CCC1CC3CC12CCC3(O)CO (configuration not stated)
inactive: [1] 12.2% | [2] -26% | [3] 13.8% | [4] 2.95% | [5] -23.4% | [6] 7.9%

O=C(CCc1cccs1)OC1CCCCC1
inactive: [1] 9% | [2] 7.05% | [3] 4.4% | [4] 13.6% | [5] 9.35% | [6] 20.9%
